# Texas Red fluor – compound fluoresces in the Texas Red spectral region. Compound fluorescence, Texas Red channel, 547/618 nm; active compounds read high. max dye-equivalent concentration, M. AID 587. actives 0.06% (n = 59,000); in the data active means max dye-equivalent concentration above about 10 nM; inconclusive means between about 1.1 nM and that limit
#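 qHTS profiling of intrinsic compound fluorescence; 100 mM Tris pH 8.0; 15 min RT; ex 547 / em 618 nm; response expressed as Texas Red dye-equivalent concentration from six-point plate standard.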
# A647 fluor – A647 region autofluorescence; AID 592; 59,000 tested, under 10 active; Compound fluorescence, A647 channel (570/671 nm), Tris buffer; max dye-equivalent concentration, M;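 further: values scaled relative to a standard on each plate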
#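 Compounds pinned into 100 mM Tris pH 8.0, 15 min at room temperature, then read with 570 nm excitation/671 nm emission filters. Fluorescence normalized to an on-plate six-point Alexa 647 standard curve, giving dye-equivalent concentration per compound concentration.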
# Rhodamine fluor – rhodamine region autofluorescence. AID 594. actives 0.05% (n = 59,000). max dye-equivalent concentration, M. Rhodamine-region fluorescence, 547/598 nm, Tris buffer; active compounds read high; in the data active means max dye-equivalent concentration above about 11 nM; inconclusive means between about 1.1 nM and that limit
#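 qHTS spectral profiling of compounds without any target or enzyme present, in pH 8.0 Tris buffer; plates were read after a 15-minute room-temperature incubation using the rhodamine-region filter set.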
# Resorufin autofl – compound fluoresces in the resorufin spectral region; Compound fluorescence, resorufin region 547/598 nm, buffer; active compounds read high; max dye-equivalent concentration, M; actives 0.04% (n = 59,000); AID 588
#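 Dye-equivalent concentration values derive from comparing each well's 547/598 nm fluorescence against resorufin standards included on every plate. Incubation was 15 min at room temperature in 100 mM Tris, pH 8.0.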
# Fluorescein autfl – compound autofluorescence in fluorescein spectral region; max fluorescein-equivalent concentration, M; Compound autofluorescence, 480/540 nm, fluorescein-equivalent; active compounds read high; actives 0.91% (n = 59,000); in the data active means max fluorescein-equivalent concentration above about 10 nM; inconclusive means between about 1.1 nM and that limit
#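 First, buffer (100 mM Tris, pH 8.0) dispensed; second, compounds and fluorescein standards pinned in; third, 15 min room-temperature incubation; finally, imaging at ex 480 nm/em 540 nm. Fluorescence normalized against the six-point fluorescein curve.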
# A488 autofl – compound fluoresces in the A488 spectral region; actives 0.1% (n = 59,000); compound autofluorescence, A488 spectral region, dye equivalency; Compound Type: qHTS ECL - MLSMR; max dye equivalency, M; AID 591
#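 Compounds pin-transferred into 100 mM Tris buffer, pH 8.0, incubated 15 min at room temperature, then imaged with 480 nm excitation/540 nm emission filters. Fluorescence converted to Alexa 488 dye-equivalent concentration via an on-plate six-point A488 standard curve.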
# Starred values were filed as active, the others as inactive; i = inactive; ? = inconclusive; ! = not confirmed by another sample. An excerpt weighted towards active compounds, which were near 0.95% of everything screened. Unless noted, how the calls were made is not given here.
SMILES,Texas Red fluor,A647 fluor,Rhodamine fluor,Resorufin autofl,Fluorescein autfl,A488 autofl
C=C[C@@](C)(O)CC[C@H]1[C@]2(C)CCCC(C)(C)[C@H]2CC[C@]1(C)O,i,1e-08,i,i,?,i
OC[C@@H](O)CNc1ncnc2ccccc12,i,1.7e-08,i,i,i,i
CC(=O)N1CCN(C2=Nc3cccc4cccc2c34)CC1,i,3.6e-08,i,i,2.7e-08M*,i
c1ccc(-c2nnc(Cn3c4ccccc4c4nc5ccccc5nc43)o2)cc1,i,4.7e-08,i,i,?,i
C=CCn1c(=S)[nH]c2nc3c(cc2c1=O)CCCC3,i,2e-09,i,i,i,i
CC[C@@]12CCCN3CCc4c(n(c5ccccc45)C(=O)C1)[C@H]32,i,1e-09,i,i,1.2e-08M*!,i
Cn1c(CN2CCC(C(N)=O)CC2)c(C#N)c2ccccc21,?,6.4e-08,i,i,?,i
COCCNC(=O)c1cc2c(=O)n3cccc(C)c3nc2n(Cc2ccncc2)c1=N,i,1.6e-08,i,i,i,i
CC(=O)Nc1ccc(S(=O)(=O)Nc2nc3ccccc3nc2Sc2nncn2C)cc1,i,4.6e-09,i,i,1.4e-08M*,i
Cc1ccc(N2C(=O)[C@@H]3[C@H](C2=O)C2CCCN2[C@@H]3C(=O)c2ccccc2)cc1 (stereo partly drawn),i,3.4e-08,i,i,?,i
O=C(Nc1ccc2c(c1)OCO2)C1CCCN(c2nc3ccccc3s2)C1 (stereo not drawn),2.6e-08M*,4.6e-08,1.2e-08M*,?,?,i
CN1CCN([C@@H]2Cc3ccccc3Sc3ccc(Cl)cc32)CC1,i,1e-09,i,i,?,i
COc1cccc(Nc2ncc3nc(-c4cn(C)c5ccccc45)c(=O)n(C[C@H]4CCCO4)c3n2)c1,i,1e-09,i,i,1.6e-08M*,i
COc1ccc(OC)c([C@H]2Nc3ccccc3NC3=C2C(=O)CC(C)(C)C3)c1Br,?,1e-09,i,i,i,i
Cc1c(CN2CCCCC2)c(O)n(CCCO)c(=O)c1C#N,?,3.9e-09,i,i,1.6e-08M*,i
CN(C)c1ncc2nc(-c3cccs3)c(=O)n(CCc3ccccc3)c2n1,?,1.2e-08,i,i,i,i
CC[C@H](C)C(=O)O[C@@H]1CCC=C2C=C[C@H](C)[C@@H](CC[C@H]3C[C@@H](O)CC(=O)O3)[C@H]21,i,1e-09,i,i,i,i
CN(C)CCCNc1cc(O)c2c(c1O)C(=O)c1ccccc1C2=O,4.6e-08M*,5e-09,1.8e-08M*,1.3e-08M*,?,i
COc1ccc(NC(=O)C2Cc3ccccc3CN2C(=O)c2ccccc2)cn1 (stereo not drawn),i,1e-09,i,i,5.9e-08M*,?
CCN(CC)c1ccc2cc(NC(=O)CCC(=O)O)c(=O)oc2c1,i,1e-09,i,i,2.2e-07M*,1.2e-08M*
Cc1ccc(-c2c3c(=O)n(C)c(=O)n(C)c3c3nnc4ccccc4n23)cc1,i,9e-09,i,i,1.1e-07M*,?
CC(CS(=O)(=O)c1cccc2cccnc12)N1CCCCC1 (stereo not drawn),i,4.8e-08,i,i,1.6e-08M*,i
N=C1CCC[C@@H]1C(=S)SCCC(N)=O,i,1e-09,i,i,i,i
Nc1nonc1C(=O)NCCN=Cc1cc(Cc2ccccc2)cc(Br)c1O,i,1e-09,i,i,2e-08M*,i

# Source: PubChem (National Center for Advancing Translational Sciences (NCATS))
